From PubChem BioAssay (EPA / NIEHS) come the findings set out here.

SMILES strings stand for the structures. Where “and” joins values, the source holds several entries; their conditions need not be identical. Equal values may be shown once. Inconclusive results are not listed. Calls of active or inactive are those of the source. The calls were made as follows, unless noted: active = hit-call score of the fitted dose curve at least 0.9, where 1 is the maximum; inactive = score below 0.9.

The target of assay [1] is Nucleoli Translocation, AR (gene 367) (UniProt P10275). Put plainly: UPITT_HCI_U2OS_AR_TIF2_Nucleoli_Agonist: University of Pittsburgh U2OS Androgen Receptor-Transcriptional Intermediary Factor 2 (AR-TIF2) Agonism High Content Imaging Assay for Nucleoli Translocation (AID 2283998; active = hit-call score of the fitted dose curve at least 0.9, where 1 is the maximum). A digest of the protocol:
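Cells express human AR fused to red fluorescent protein and TIF2 fused to GFP. Red fluorescence in the nucleolar region was quantified by high-content imaging and fitted as gain-of-signal against a DMSO baseline. Compounds were tested at 0.195 to 50 uM final (0.5% DMSO).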

The target in assay [2] is Ratio of Nucleoli Translocation and Cytoplasm, AR (gene 367) (UniProt P10275). Put plainly: UPITT_HCI_U2OS_AR_TIF2_Nucleoli_Cytoplasm_Ratio_Agonist: University of Pittsburgh U2OS Androgen Receptor-Transcriptional Intermediary Factor 2 (AR-TIF2) Agonism High Content Imaging Assay for Ratio of Nucleoli Translocation and Cytoplasm (AID 2284000; active = hit-call score of the fitted dose curve at least 0.9, where 1 is the maximum;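 also: hits raise the red nucleolar to cytoplasm ratio above vehicle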). A digest of the protocol: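 Compounds tested at 20 uM final in primary screen (0.2% DMSO) and 0.195-50 uM final in dose-response (0.5% DMSO). Imaging of human U2OS cells bearing RFP-AR and GFP-TIF2; endpoint is nucleoli/cytoplasm red signal ratio, positive direction relative to DMSO.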

Assay [3] in a line: CCTE_Harrill_HTTr_Viability_MCF7: CCTE's 6-hour Cell Viability Assessment for the High-Throughput Transcriptomics (HTTr) Platform, in MCF-7 cells cultured in DMEM + 10% fetal bovine serum, Harrill Lab (AID 2284010). A digest of the protocol: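 PI exclusion, high-content imaging; 8-pt dilution series, 6 h exposure; bidirectional fit vs DMSO (neg. ctrl/baseline); gain of signal = loss of membrane integrity.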

The nature of assay [4]: CCTE_Harrill_HTTr_Apoptosis_MCF7: CCTE's 6-hour Apoptosis Assessment for the High-Throughput Transcriptomics (HTTr) Platform, in MCF-7 cells cultured in DMEM + 10% fetal bovine serum, Harrill Lab (AID 2284011). In a few lines:
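MCF-7 cells in DMEM + 10% fetal bovine serum were exposed to chemicals for 6 hours over an eight-point dilution series. Caspase-3/7 activation was imaged by high content imaging with CellEvent Caspase 3/7 Green; bidirectional fitting used DMSO as baseline.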

A short description of assay [5]: CCTE_Harrill_HTTr_CellCount_MCF7: CCTE's Cell Proliferation Assessment for the High-Throughput Transcriptomics (HTTr) Platform, Harrill Lab (AID 2284012; active = hit-call score of the fitted dose curve at least 0.9, where 1 is the maximum;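 also: count of Hoechst-stained nuclei per well by high-content imaging in MCF-7 cells; cells exposed to compound for six hours; intended direction is loss of nuclei count meaning fewer cells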). In a few lines: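 Readout: Hoechst nuclear count by high-content imaging. MCF-7, 8-point dilution series, 6 h exposure. Bidirectional fit vs DMSO baseline.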
Assay [6] is described as follows: CCTE_Harrill_HTTr_Apoptosis_PRF_DMEM_24hr: (Pilot) CCTE's 24-hour Apoptosis Assessment for the High-Throughput Transcriptomics (HTTr) Platform, in MCF-7 cells cultured in phenol red-free DMEM + 10% charcoal-stripped fetal bovine serum, Harrill Lab (AID 2283986). A digest of the protocol:
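Eight concentrations tested for 24 h on MCF-7 grown in charcoal-stripped serum, phenol red-free DMEM. High content imaging of CellEvent Caspase 3/7 Green signal gives apoptosis read-out, fitted both ways relative to DMSO.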

The nature of assay [7]: CCTE_Simmons_MITO_basal_resp_rate: CCTE's HepG2 Seahorse XF Respirometric Screening Assay at Basal Respiratory State, Simmons Lab (AID 2284001). The settings on record: actives raise or lower the signal. A digest of the protocol:
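Basal-phase OCR in HepG2 cells, read at 6-min intervals across a 72-min run, with test compound injected at 125 nM–100 uM final (7 points). Fitted both directions against DMSO; three biological replicates per concentration.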

A short description of assay [8]: CCTE_Simmons_MITO_max_resp_rate: CCTE's HepG2 Seahorse XF Respirometric Screening Assay at Maximal Respiratory State [uncoupled], Simmons Lab (AID 2284002). The settings on record: actives raise or lower the signal. A digest of the protocol:
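HepG2 oxygen consumption was read on a Seahorse XF96 after FCCP uncoupler injection, following test compound injection; 7 concentrations, 125 nM–100 uM final, three biological replicates. Bidirectional fitting against DMSO vehicle baseline.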

Assay [9] has as its target Ratio of Nucleoli Translocation and Cytoplasm, AR (gene 367) (UniProt P10275). Put plainly: UPITT_HCI_U2OS_AR_TIF2_Nucleoli_Cytoplasm_Ratio_Antagonist: University of Pittsburgh U2OS Androgen Receptor-Transcriptional Intermediary Factor 2 (AR-TIF2) Antagonism High Content Imaging Assay for Ratio of Nucleoli Translocation and Cytoplasm (AID 2283999; active = hit-call score of the fitted dose curve at least 0.9, where 1 is the maximum;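 also: antagonists lower the DHT-driven ratio of nucleolar to cytoplasmic red signal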). A digest of the protocol:
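Read-out is the ratio of nucleolar to cytoplasmic AR-RFP fluorescence, imaged by high-content microscopy in U2OS cells coexpressing TIF2-GFP. Single-point 20 uM screen, triplicate confirmation, then 0.195–50 uM dose response; activity referenced to DHT baseline.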

A short description of assay [10]: CCTE_Simmons_MITO_viability: CellTiter-Glo Viability Assessment for CCTE's HepG2 Seahorse XF Respirometric Screening Assay [post-hoc], Simmons Lab (AID 2284007; active = hit-call score of the fitted dose curve at least 0.9, where 1 is the maximum). In a few lines:
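Luciferase-coupled ATP luminescence, single endpoint. HepG2, post-respirometry. Compound 125 nM–100 uM final, 7 conc., 90 min. n=3 biological, technical singles. DMSO vehicle/baseline; dichlone 10 nM–100 uM, 8 conc., as positive control.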

Assay [11] can be described thus: CCTE_Shafer_MEA_acute_spike_number: CCTE's Neural Acute Assay for Total Number of Spikes, Shafer Lab (AID 2284008).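 As to AC50: curve fitted for decrease in spike count so AC50 reflects inhibitors.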 A digest of the protocol:
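Primary rat cortical neurons on 16-electrode MEA wells; on DIV 13 or 15, 40-min baseline then 40-min recording with compound (0.03-40 uM) at 37 C. Spikes detected at 8x rms noise; percent change versus baseline, DMSO as negative control.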

Assay [12] is described as follows: CCTE_Shafer_MEA_acute_firing_rate_mean: CCTE's Neural Acute Assay for Mean Firing Rate, Shafer Lab (AID 2284009).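 Also: analyzed for loss of signal so actives lower firing rate relative to DMSO.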 In a few lines: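 Primary rat cortical neurons on 16-electrode MEA wells were exposed on DIV 13 or 15 to compound (0.03-40 uM). Spike counts per recording time, averaged over electrodes, were compared between 40-min baseline and 40-min post-exposure recordings as percent change.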

Assay [13] can be described thus: CCTE_Shafer_MEA_acute_burst_number: CCTE's Neural Acute Assay for Single-Electrode Bursts, Shafer Lab (AID 2284013). In a few lines:
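Primary rat cortical neurons on 16-electrode MEA wells, DIV 13 or 15, exposed to compound (0.03-40 uM; ≥3 wells); 40-min recordings at 37 C before and after treatment. Burst count expressed as percent change from baseline, DMSO as negative control.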

Assay [14] in a line: CCTE_Shafer_MEA_acute_burst_duration_mean: CCTE's Neural Acute Assay for Mean Burst Duration, Shafer Lab (AID 2284014).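 Also: hits are decreases in mean burst duration relative to DMSO controls.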 In a few lines:
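Mean burst duration was compared between a 40 min baseline and a 40 min recording in the presence of compound (0.03-40 uM, 37 C), giving percent change per well. Cultures were rat cortical neurons at DIV 13 or 15; wells needed ≥10 active electrodes.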

Assay [15] can be described thus: CCTE_Shafer_MEA_acute_per_burst_spike_number_mean: CCTE's Neural Acute Assay for Average Number of Spikes Per Burst, Shafer Lab (AID 2284015).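 Also: hits are decreases in mean spikes per burst versus baseline.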 In a few lines:
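Rat primary cortical neurons on 48-well MEAs (DIV 13 or 15) were treated with 0.03-40 uM compound at 37 C. Mean spikes per burst over 40 min were recorded before and after exposure and expressed as percent change from baseline, relative to DMSO.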

Assay [16] in a line: CCTE_Shafer_MEA_acute_burst_percentage_mean: CCTE's Neural Acute Assay for Percentage of Spikes in a Burst, Shafer Lab (AID 2284017).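 As to AC50: curve fitted for loss of signal so potency reflects decreased burst percentage.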 A digest of the protocol: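 Primary rat cortical neurons on 48-well MEA plates, treated on DIV 13 or 15 at 0.03-40 uM. Spikes detected at 8x rms noise at 37C; percent change from 40-min baseline to 40-min post-dose recording, fitted versus DMSO.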

Assay [17] is described as follows: CCTE_Shafer_MEA_acute_burst_percentage_std: CCTE's Neural Acute Assay for Standard Deviation of Burst Percentage, Shafer Lab (AID 2284018).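 Also: fitted in the negative direction so actives lower burst percentage SD.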 A digest of the protocol:
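Value is percent change from baseline in the across-electrode SD of spikes-in-bursts percentage, wells with >/= 10 active electrodes. Acute 40-min exposure to 0.03-40 uM on DIV 13 or 15 rat cortical cultures, recorded at 37 C after 40-min baseline.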

Assay [18] can be described thus: CCTE_Shafer_MEA_acute_per_network_burst_spike_number_mean: CCTE's Neural Acute Assay for Average Number of Spikes in a Network Burst, Shafer Lab (AID 2284019).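 As to AC50: curve fitted for loss of signal so actives reduce spikes per network burst.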 In a few lines: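 Percent change from baseline in mean spikes per network burst, spikes detected at 8x rms noise. Each compound at 0.03-40 uM in at least three wells of rat cortical cultures, recorded 40 min before and 40 min during exposure.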

Assay [19] is described as follows: CCTE_Shafer_MEA_acute_per_network_burst_spike_number_std: CCTE's Neural Acute Assay for Standard Deviation of Number of Spikes in a Network Burst, Shafer Lab (AID 2284020).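 Also: fitted for decrease in spike-number SD versus DMSO so actives lower it.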 A digest of the protocol:
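Endpoint: percent change from 40 min baseline in standard deviation of spikes per network burst, after 40 min compound exposure (0.03-40 uM, 37 C). Cortical rat neurons on MEA at DIV 13 or 15; spikes detected at 8x rms noise, 300-5000 Hz band-pass.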

The test system of assay [20] is DIO1 (gene 1733). Put plainly: CCTE_GLTED_hDIO1: CCTE's human Deiodinase 1 (DIO1) Inhibition Assay, Great Lakes Toxicology and Ecology Division (GLTED) Lab (AID 2283987; active = hit-call score of the fitted dose curve at least 0.9, where 1 is the maximum;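 also: isolated human DIO1 enzyme in a cell-free setup rather than cells; enzyme activity read as free iodide liberated from substrate via Sandell-Kolthoff colorimetry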). A digest of the protocol:
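Cell-free human DIO1 enzyme was incubated with test chemical for 3 h, and iodide released from substrate was measured by Sandell-Kolthoff absorbance. Loss of signal versus DMSO baseline indicated inhibition; plates were run in triplicate.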

Nucleoli Translocation, AR (gene 367), sequence (P10275 whole entry, looked up, the tested form may be a part): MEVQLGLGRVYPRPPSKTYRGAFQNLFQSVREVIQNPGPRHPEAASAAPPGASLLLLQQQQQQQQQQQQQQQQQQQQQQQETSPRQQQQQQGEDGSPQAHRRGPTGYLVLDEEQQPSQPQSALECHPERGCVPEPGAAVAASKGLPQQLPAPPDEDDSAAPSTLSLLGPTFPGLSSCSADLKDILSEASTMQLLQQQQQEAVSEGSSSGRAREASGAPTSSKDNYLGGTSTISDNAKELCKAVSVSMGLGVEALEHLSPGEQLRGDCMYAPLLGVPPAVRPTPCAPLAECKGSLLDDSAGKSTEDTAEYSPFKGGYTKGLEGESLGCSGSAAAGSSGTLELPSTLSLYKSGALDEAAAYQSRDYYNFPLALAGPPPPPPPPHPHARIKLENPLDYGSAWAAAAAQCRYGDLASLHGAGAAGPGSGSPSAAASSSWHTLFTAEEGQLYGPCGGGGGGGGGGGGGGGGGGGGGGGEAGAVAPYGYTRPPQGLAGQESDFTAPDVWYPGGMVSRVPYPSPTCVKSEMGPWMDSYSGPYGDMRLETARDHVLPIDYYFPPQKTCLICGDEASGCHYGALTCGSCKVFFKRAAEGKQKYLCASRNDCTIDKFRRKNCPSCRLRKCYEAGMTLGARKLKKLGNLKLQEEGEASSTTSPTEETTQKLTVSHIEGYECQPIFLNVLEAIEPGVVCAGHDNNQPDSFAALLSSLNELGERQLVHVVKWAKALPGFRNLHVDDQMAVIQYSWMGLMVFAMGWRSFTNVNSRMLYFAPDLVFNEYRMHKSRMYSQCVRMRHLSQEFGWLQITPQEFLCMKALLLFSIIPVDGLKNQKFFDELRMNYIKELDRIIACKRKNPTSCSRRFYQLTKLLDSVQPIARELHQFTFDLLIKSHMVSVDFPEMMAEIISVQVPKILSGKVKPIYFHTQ
Ratio of Nucleoli Translocation and Cytoplasm, AR (gene 367), sequence (P10275 whole entry, looked up): as the sequence (P10275 whole entry, looked up, the tested form may be a part) above

On to `CCCN(CCC)C(=O)SCC`, for which the call in [1], in assay [2], in assay [3], in assay [4] and in assay [5] was inactive.
For orientation: AC50 means the concentration at which the activity in the assay is half-maximal. Take `N[C@@H](Cc1cc(I)c(Oc2ccc(O)c(I)c2)c(I)c1)C(=O)O`: the result in assay [6], in assay [8], in assay [3] and in assay [4] was inactive. The AC50 in [7] was 6.61 µM (active).
Take `CN(C)C(=O)Nc1ccc(Cl)c(Cl)c1`: the outcome in [9], in assay [3], in assay [4] and in assay [5] was inactive.
For the molecule `CCSC(=O)N(CC(C)C)CC(C)C`, the call in [1], in [9], in assay [2], in assay [3] and in [4] was inactive.
Turning to `CCCCC(CC)CN1C(=O)C2C3C=CC(C3)C2C1=O` (centres undefined), the AC50 in [7] was 25.3 µM (active); in assay [8], 32.1 µM (active); in [11], 30.1 µM (active); in [12], 30.1 µM (active); in [16] it was 36 µM (active); in [17], 30.3 µM (active). For the same molecule, the AC50 in assay [18] is 4.1 µM (active); in assay [19], 29.8 µM (active). Besides, the call in assay [10], in assay [3], in [4], in assay [13], in [14] and in assay [15] was inactive.
With `CC(C)(c1ccc(O)cc1)c1ccc(O)cc1`, the result in assay [6], in [9], in [3], in [4], in assay [5] and in assay [15] was inactive. The molecule was called inactive in [17], in assay [18] and in assay [19]. Moreover, the AC50 in assay [1] was 73.3 µM (active); in assay [2], 86.7 µM (active); in assay [7] it was 18.9 µM (active) and 24.7 µM (active); in [8], 37.1 µM (active) and 34.8 µM (active); in assay [11], 5.7 µM (active); in [12], 5.7 µM (active). Besides, the figures for the AC50 in assay [13] and in assay [16] were 6.17 µM (active) and 28.6 µM (active), respectively.
Regarding `S=C([S-])NCCNC(=S)[S-].[Mn+2]`, the outcome in assay [6], in assay [3], in assay [4] and in assay [5] was inactive. The AC50 in [20] is 35.7 µM (active).
Consider `c1ccc(Nc2ccccc2)cc1`, for which the outcome in [3] and in assay [4] was inactive.
Consider `COC(=O)c1ccc(I)cc1S(=O)(=O)NC(=O)Nc1nc(C)nc(OC)n1`, for which the outcome in [3] and in assay [4] was inactive.
Turning to `CCN(Cc1c(F)cccc1Cl)c1c([N+](=O)[O-])cc(C(F)(F)F)cc1[N+](=O)[O-]`, the outcome in assay [3] and in assay [4] was inactive.
As for `CCOC(=O)C(C)Oc1ccc(Oc2cnc3cc(Cl)ccc3n2)cc1` (centres undefined), the outcome in [3] and in assay [4] was inactive.
`COCCO`: the outcome in assay [3] and in [4] was inactive.
As to `COC(=O)c1ccccc1C(=O)O`, the molecule was called inactive in [11], in assay [12], in assay [3], in assay [4], in [5] and in [13]. Also, the molecule was classed as inactive in assay [14], in assay [15], in [16], in assay [17], in assay [18] and in [19].
As for `COc1c(Cl)ccc(Cl)c1C(=O)O`, the outcome in assay [3] and in assay [4] was inactive.
